# Data from PubChem BioAssay (NCATS).
# Where “and” joins values, the source holds several entries; their conditions need not be identical. Equal values may be shown once. Results filed as inconclusive are left out. Where a call stands in place of a potency, no number is given. More than one record can exist for a structure, and the calls need not agree. Calls of active or inactive are those of the source. The call rests on the fitted dose curve; in most records, active means well fitted curve in the direction sought with a large enough effect; inconclusive means small, poorly fitted or top-dose-only effect, or another doubt; inactive means no such curve, though single readings can be large; an effect the other way counts as inactive or inconclusive.
# How the values were obtained:
# [1] = Cellular Toxicity (caspase-3) N2a (AID 665);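 further: compound exposure lasted 16 h at 37 °C before readout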
# Procedure, shortened: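 Luminescent Caspase-Glo 3/7 readout in N2a mouse neuroblastoma cells after 16 h compound exposure at 37 °C. Signal scaled to DMSO (basal) and 10 uM staurosporine (100%). Concentration-response fitted with Hill equation for AC50.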
# [2] = Cellular Toxicity (caspase-3) NIH 3T3 (AID 666)
# Procedure, shortened: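 NIH 3T3, 1000 cells/well, 5 hr settle then 16 hr compound at 37°C; Caspase-Glo 3/7, 20 min RT, luminescence. DMSO = basal, 100 uM tamoxifen = 100%. Hill-equation AC50, qHTS.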
# [3] = Cellular Toxicity (caspase-3) Renal Proximal Tubule (AID 667);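 further: cells exposed to compound for 16 hours at 37 °C before detection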
# Procedure, shortened: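 Caspase-Glo 3/7 read-out, rat primary kidney proximal tubule cells. Compound exposure 16 h, 37 °C; detection after 1 h at RT. Activity scaled to DMSO and 10 uM staurosporine.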
# [4] = biological target: Guanine nucleotide-binding protein G(i) subunit alpha-1 (Homo sapiens) (UniProt P63096); test: qHTS Assay for Inhibitors of RGS12 GoLoco Motif Activity (Green Fluorophore) (AID 879);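 further: negative values mean loss of peptide binding seen as reduced polarization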
# Procedure, shortened: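 A drop in FITC polarization marked displacement of the FITC-tagged RGS12 GoLoco peptide (10 nM) from Gαi1 (50 nM). Compounds were incubated 10 min at room temperature in Tris pH 7.5 buffer containing 150 mM NaCl, 0.1 mM GDP and 0.05% NP40; unlabeled peptide titration served as control.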
# [5] = biological target: Cytochrome P450 3A4 (Homo sapiens) (UniProt P08684); test: qHTS Assay for Activators of Cytochrome P450 3A4 (AID 885); further: nearly all actives have a fitted effect of over 65% in size
# Procedure, shortened: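 Luminescent readout of luciferin formed from 25 uM Luciferin-PPXE (KM level) by 20 nM CYP3A4 in 200 mM KPO4, with 60 min NADPH-driven reaction at room temperature after 10 min compound exposure. Ketoconazole (57 uM) defined 100% inhibition.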
# [6] = biological target: Cytochrome P450 2D6 (Homo sapiens) (UniProt P10635); test: qHTS Assay for Inhibitors and Substrates of Cytochrome P450 2D6 (AID 891); further: nearly all actives have a fitted effect of over 60% in size; further: potency means the concentration at half of the fitted maximal effect
# Procedure, shortened: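 Luminescent read-out of luciferin formed by 5 nM human CYP2D6 demethylating 30 uM Luciferin-ME EGE (Km level) over 60 min at room temperature after NADPH regeneration addition. Data normalized to full inhibition by 1.43 uM quinidine.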
# [7] = Confirmation and Secondary Assay for Modulators of Hemoglobin Beta Chain Splicing at IVS2 654 locus (AID 910);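 further: HeLa cells stably carrying EGFP split by mutant beta-globin IVS2-654 intron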
# Procedure, shortened: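 HeLa cells stably expressing EGFP interrupted by β-globin IVS2-654 intron, seeded overnight in Opti-MEM/2% FCS, then treated 2 days at 37 °C. Restored splicing read as total peak GFP intensity per well by laser scanning cytometry (488 nm excitation, 500–520 nm emission); 500 nM antisense PNA as control.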
# [8] = Cell Viability - LYMP2-001 (AID 921);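 further: series mostly up to about 92 µM; cells exposed to compound for 24 h at 37 °C; nearly all actives have a fitted effect of over 70% in size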
# Procedure, shortened: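 A lymphoblastoid cell line of human origin was treated with library compounds across a concentration series for 24 hours, and viable cell number was estimated from ATP-driven luciferase light output. Hill modeling gave AC50.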
# [9] = Confirmation and Secondary Assay for Modulators of Hemoglobin Beta Chain Splicing at IVS2 705 locus (AID 930);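 further: HeLa cells stably expressing the EGFP-705 splicing reporter; GFP fluorescence per well restored by corrected splicing of the IVS2-705 intron in EGFP; series mostly up to about 46 µM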
# Procedure, shortened: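 Stable HeLa line with EGFP disrupted by mutant beta-globin intron 2 (705). Overnight attachment, then 2 days of compound at 37C, 5% CO2. Signal: peak GFP intensity summed over objects 5-250 µm.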
# [10] = biological target: Pyruvate kinase (Leishmania mexicana) (UniProt Q27686); test: qHTS Validation Assay for Inhibitors of Leishmania Mexicana Pyruvate Kinase (AID 945)
# Procedure, shortened: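 Mutant LmPYK (E451W), 0.2 nM, plus 0.5 mM PEP and 0.1 mM ADP in 50 mM imidazole pH 7.2 containing 0.01% Tween 20 and 0.05% BSA. Incubated 1 h at room temperature; luminescence via PKLight, normalized to DMSO.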
# [11] = MultiTox-Fluor Cytotoxicity Assay - LYMP1-001 - Dead Cells (AID 946)
# Procedure, shortened: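 Cytotoxicity as increased dead-cell protease fluorescence (bis-AAF-R110, 485/520 nm), read 60 min after MultiTox-Fluor reagent. Human lymphoblastoid line exposed 16 h; Hill-fitted AC50, with DMSO as 0% and 15 uM tetraoctylammonium bromide as 100%.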
# [12] = MultiTox-Fluor Cytotoxicity Assay - LYMP1-001 - Live Cells (AID 947)
# Description: NIH Chemical Genomics Center [NCGC]
# NIH Molecular Libraries Screening Centers Network [MLSCN]
# National Institutes of Environmental Health Sciences [NIEHS]
# National Toxicology Program [NTP]
# We have developed a 1536-well cell-based assay for quantitative high throughput screening (qHTS) against a number of cell lines to determine in vitro cytotoxicity of small molecules. This particular assay uses a human lymphoblastoid cell line (LYMP1-001) purchased from Coriell Institute.
# NCGC Assay Protocol Summary:
# The MultiTox-Fluor Cytotoxicity Assay (Promega) is a homogeneous method to simultaneously measure the relative number of live and dead cells in culture by detecting changes in cell membrane integrity. There are two fluorogenic peptide substrates in the assay reagent. Viable cells are determined when the cell-permeant substrate (GF-AFC) enters the cell and is cleaved by protease from live cells resulting in liberated fluorophore. This live-cell protease activity restricted to viable cells is proportional to cell number. The dead cells are determined by using fluorogenic cell-impermeant peptide substrate (bis-AAF-R110) which cleaved by dead cell proteases leaking from damaged cell membrane.
# Using the MultiTox-Fluor Cytotoxicity Assay, the relative number of live cells was measured in the lymphoblastoid cell line with complete culture medium following compound treatment for 16 hours. The assay was performed in opaque black Kalypsys 1536-well plates. In the screen, tetraoctylammonium bromide was used as positive control. Library compounds were measured for their ability to cause acute toxicity in the cell line, as reflected by a decrease in live cell protease activity, in a concentration-dependent manner. […] AC50 values were determined from concentration-response data modeled with the standard Hill equation.
# qHTS protocol for MultiTox-Fluor Cytotoxicity assay
# [Step] [Parameter] [Value] [Description]
# 1. Reagent; 5 uL; 2500 lymphoblastoid cells/well
# 2. Time; 5 hr; 37 C incubation
# 4. Controls; 23 nL; Tetraoctylammonium bromide 6.4pM to 92 uM
# 5. Time; 16 hr; 37 C incubation
# 6. Reagent; 5 uL; MuliTox-Fluor Assay reagent
# 7. Time; 60 min; Room Temperature
# 8. Detection; live-cell fluorescence (Ex/Em=405/510); EnVision plate reader
# Keywords: cell viability, cytotoxicity, lymphoblastoid cell line, fluorescence, NTPHTS, NTPHTS_NCGC, NIEHS, EPA, DSSTox, MLSMR, MLSCN, NIH Roadmap, qHTS, NCGC
# [13] = biological target: Cytochrome P450 2C9 (Homo sapiens) (UniProt P11712); test: qHTS Assay for Inhibitors and Substrates of Cytochrome P450 2C9 (AID 883); further: nearly all actives have a fitted effect of over 60% in size; further: potency means the concentration at half of the fitted maximal effect
# Procedure, shortened: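 10nM CYP2C9 + 100uM Luciferin-H (=KM), 25mM KPO4; cpd 10 min 37C; NADPH regen, 60 min 37C; stop/detect with P450 Glo-Buffer 20 min; luminescence. Norm. to 57uM sulphaphenazole as full inhibition.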
# [14] = biological target: Cytochrome P450 2C19 (Homo sapiens) (UniProt P33261); test: qHTS Assay for Inhibitors and Substrates of Cytochrome P450 2C19 (AID 899); further: nearly all actives have a fitted effect of over 60% in size
# Procedure, shortened: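 Luminescent read-out of luciferin formed from Luciferin-H EGE (10uM, equal to KM). Enzyme 5nM in 50mM KPO4; compound added, 10 min at 37C, then NADPH regenerating system for 60 min at 37C. Full inhibition defined by 57uM ketoconazole.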
# [15] = biological target: Muscarinic acetylcholine receptor M1 (Rattus norvegicus) (UniProt P08482); test: qHTS Assay for Antagonists of Acetylcholine Muscarinic M1 Receptor: Measurement of IP-One Response (AID 944); further: nearly all actives have a fitted effect of over 75% in size; further: potency means the concentration at half of the fitted maximal effect
# Procedure, shortened: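 Read-out: HTRF competition between d2-IP1 and Eu-cryptate anti-IP1 antibody, emission 620 and 665 nm. Stimulus was carbachol, EC80 (200 nM), for 30 min in M1-CHO cells (rat receptor), after 10 min compound pre-treatment.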
# [16] = qHTS Assay for Identification of Small Molecule Antagonists for Thrombopoietin (TPO) Signaling Pathway (AID 918); conditions: TPO-dependent cell signaling reporter, antagonist mode; further: potency means the concentration at half of the fitted maximal effect; nearly all actives have a fitted effect of over 60% in size
# Procedure, shortened: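 Luminescence read-out: GPIIb-promoter luciferase in Ba/F3 cells carrying human TPO receptor. Compounds added with 26 pM TPO (EC50), 24 hrs, 37 C, 5% CO2; cells deprived of IL-3 overnight beforehand. Inhibition of signal scored.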
# [17] = biological target: Cytochrome P450 3A4 (Homo sapiens) (UniProt P08684); test: qHTS Assay for Inhibitors and Substrates of Cytochrome P450 3A4 (AID 884); further: series mostly up to about 57 µM; nearly all actives have a fitted effect of over 50% in size
# Procedure, shortened: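 Luminescent readout of luciferin produced by CYP3A4 (20 nM) dealkylation of Luciferin-PPXE, 25 uM (its KM). NADPH-driven reaction ran 60 min at RT after 10 min compound preincubation; data scaled to 57 uM ketoconazole as 100% inhibition.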
# [18] = qHTS Assay for Identification of Small Molecule Agonists for Thrombopoietin (TPO) Signaling Pathway (AID 917)
# Procedure, shortened: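 Human TPO receptor–transfected Ba/F3 cells (murine, IL-3-dependent) in IL-3-deficient medium; compounds plus TPO at EC50, 26 pM final; 24 hrs, 37 C; GpIIb-luciferase luminescence after 10 min RT detection.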
# [19] = biological target: Muscarinic acetylcholine receptor M1 (Rattus norvegicus) (UniProt P08482); test: qHTS Assay for Antagonists of Acetylcholine Muscarinic M1 Receptor: Kinetic Measurement of Intracellular Calcium Response (AID 943); further: potency means the concentration at half of the fitted maximal effect; nearly all actives have a fitted effect of over 75% in size
# Procedure, shortened: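 Read-out: peak over basal Fluo-4 fluorescence, kinetic at 1 Hz for 4 min after EC80 carbachol (100 nM final). Rat M1-CHO cells, dye loaded 1 h at 37C, compound added 10 min before agonist.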
# Sequence of Muscarinic acetylcholine receptor M1 (Rattus norvegicus) (P08482 whole entry, looked up): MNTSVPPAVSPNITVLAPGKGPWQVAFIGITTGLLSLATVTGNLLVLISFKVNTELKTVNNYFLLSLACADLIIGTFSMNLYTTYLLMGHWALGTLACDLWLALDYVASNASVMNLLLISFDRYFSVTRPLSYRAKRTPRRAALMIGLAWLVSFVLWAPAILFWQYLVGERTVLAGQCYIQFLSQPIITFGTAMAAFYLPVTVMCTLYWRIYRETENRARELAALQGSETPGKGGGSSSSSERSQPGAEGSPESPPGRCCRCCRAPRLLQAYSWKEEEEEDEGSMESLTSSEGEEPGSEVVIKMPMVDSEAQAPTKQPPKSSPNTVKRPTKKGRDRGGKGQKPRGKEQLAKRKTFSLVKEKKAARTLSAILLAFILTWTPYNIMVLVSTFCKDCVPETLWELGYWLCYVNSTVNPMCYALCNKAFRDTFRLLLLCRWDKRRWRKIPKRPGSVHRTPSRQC
# Sequence of Cytochrome P450 2C9 (Homo sapiens) (P11712 whole entry, looked up): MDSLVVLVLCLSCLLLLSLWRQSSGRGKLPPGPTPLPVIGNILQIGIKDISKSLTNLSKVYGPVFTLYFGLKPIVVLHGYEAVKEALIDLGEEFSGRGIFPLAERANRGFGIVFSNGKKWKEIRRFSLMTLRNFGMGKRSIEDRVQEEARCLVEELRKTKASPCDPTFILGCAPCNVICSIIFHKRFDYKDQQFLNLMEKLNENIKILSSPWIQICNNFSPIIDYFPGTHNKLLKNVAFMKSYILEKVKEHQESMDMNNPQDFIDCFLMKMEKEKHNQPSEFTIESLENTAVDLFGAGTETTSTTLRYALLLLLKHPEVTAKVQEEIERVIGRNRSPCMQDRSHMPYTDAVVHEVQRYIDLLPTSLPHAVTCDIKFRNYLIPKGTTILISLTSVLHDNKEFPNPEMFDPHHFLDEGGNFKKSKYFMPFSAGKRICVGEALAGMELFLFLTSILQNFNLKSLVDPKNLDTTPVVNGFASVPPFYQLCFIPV
# Sequence of Cytochrome P450 2C19 (Homo sapiens) (P33261 whole entry, looked up): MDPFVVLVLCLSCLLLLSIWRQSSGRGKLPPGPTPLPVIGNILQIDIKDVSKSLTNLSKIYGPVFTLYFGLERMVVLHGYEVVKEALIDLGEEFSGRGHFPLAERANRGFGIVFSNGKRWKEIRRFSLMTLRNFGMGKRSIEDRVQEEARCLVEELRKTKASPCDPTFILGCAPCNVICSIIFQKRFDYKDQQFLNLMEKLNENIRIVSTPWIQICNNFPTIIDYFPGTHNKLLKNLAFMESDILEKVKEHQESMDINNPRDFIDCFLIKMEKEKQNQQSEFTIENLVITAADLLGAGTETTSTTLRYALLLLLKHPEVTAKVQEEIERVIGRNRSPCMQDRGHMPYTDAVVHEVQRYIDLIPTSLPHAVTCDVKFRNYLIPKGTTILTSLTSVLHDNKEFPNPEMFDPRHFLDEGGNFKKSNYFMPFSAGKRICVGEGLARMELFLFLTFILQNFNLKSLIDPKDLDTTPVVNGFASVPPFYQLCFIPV
# Sequence of Cytochrome P450 2D6 (Homo sapiens) (P10635 whole entry, looked up): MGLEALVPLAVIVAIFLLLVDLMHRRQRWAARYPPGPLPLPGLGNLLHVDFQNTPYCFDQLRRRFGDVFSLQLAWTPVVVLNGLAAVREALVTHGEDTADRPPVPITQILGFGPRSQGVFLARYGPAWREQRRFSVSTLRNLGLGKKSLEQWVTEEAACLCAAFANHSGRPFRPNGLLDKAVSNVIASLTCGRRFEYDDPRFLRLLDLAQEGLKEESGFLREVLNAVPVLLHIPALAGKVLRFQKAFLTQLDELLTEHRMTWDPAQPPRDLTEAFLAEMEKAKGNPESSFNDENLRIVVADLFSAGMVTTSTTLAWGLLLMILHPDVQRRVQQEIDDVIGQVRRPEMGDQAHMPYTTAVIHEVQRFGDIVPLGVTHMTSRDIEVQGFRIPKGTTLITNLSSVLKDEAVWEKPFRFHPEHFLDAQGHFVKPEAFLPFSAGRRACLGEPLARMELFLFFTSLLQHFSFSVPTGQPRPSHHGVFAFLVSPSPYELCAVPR
# Sequence of Pyruvate kinase (Leishmania mexicana) (Q27686 2-499 E452W): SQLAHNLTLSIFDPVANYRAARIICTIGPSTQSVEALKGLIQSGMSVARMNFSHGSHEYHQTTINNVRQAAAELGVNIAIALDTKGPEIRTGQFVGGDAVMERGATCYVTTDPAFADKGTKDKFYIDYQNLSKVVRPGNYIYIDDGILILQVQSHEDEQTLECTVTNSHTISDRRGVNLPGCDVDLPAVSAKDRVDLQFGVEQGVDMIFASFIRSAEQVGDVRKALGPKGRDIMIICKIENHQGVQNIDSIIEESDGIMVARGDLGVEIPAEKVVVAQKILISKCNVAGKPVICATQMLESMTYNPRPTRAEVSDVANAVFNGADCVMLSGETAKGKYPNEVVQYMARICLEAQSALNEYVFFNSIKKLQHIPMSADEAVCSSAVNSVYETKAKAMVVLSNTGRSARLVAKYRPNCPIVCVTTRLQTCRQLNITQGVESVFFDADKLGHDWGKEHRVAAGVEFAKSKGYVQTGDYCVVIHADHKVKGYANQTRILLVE
# Sequence of Cytochrome P450 3A4 (Homo sapiens) (P08684 whole entry, looked up): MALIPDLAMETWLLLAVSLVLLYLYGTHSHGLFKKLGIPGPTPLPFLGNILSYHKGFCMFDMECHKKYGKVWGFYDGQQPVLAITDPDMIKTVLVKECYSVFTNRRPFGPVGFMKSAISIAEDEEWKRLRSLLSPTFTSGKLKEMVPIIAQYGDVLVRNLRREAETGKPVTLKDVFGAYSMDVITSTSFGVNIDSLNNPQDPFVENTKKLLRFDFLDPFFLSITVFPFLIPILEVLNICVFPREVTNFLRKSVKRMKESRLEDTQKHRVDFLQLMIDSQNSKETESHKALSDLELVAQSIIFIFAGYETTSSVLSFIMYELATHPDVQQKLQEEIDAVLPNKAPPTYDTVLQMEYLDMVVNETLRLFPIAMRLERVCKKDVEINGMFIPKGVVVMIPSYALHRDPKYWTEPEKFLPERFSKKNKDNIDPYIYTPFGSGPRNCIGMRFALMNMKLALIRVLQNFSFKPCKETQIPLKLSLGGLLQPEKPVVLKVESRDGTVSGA
# Sequence of Guanine nucleotide-binding protein G(i) subunit alpha-1 (Homo sapiens) (P63096 whole entry, looked up): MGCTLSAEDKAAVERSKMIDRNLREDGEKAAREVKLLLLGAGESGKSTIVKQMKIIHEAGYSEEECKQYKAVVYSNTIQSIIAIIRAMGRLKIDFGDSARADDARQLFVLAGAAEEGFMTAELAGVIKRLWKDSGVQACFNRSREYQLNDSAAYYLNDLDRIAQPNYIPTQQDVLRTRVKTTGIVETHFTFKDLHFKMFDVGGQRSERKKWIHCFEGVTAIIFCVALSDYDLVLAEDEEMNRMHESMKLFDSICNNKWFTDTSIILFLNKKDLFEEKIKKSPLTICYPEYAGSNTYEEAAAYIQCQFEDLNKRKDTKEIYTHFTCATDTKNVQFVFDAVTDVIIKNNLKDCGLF
structure (smiles),measurement,setting,value
COc1ccc(CN(CCN(C)C)c2ccccn2)cc1,outcome,[1],inactive
same,outcome,[2],inactive
same,outcome,[3],inactive
same,Potency,[4],inactive
same,Potency,[5],inactive
same,Potency,[6],501 nM (active) and 126 nM (active)
same,outcome,[7],inactive
same,outcome,[8],inactive
same,outcome,[9],inactive
same,Potency,[10],inactive
same,outcome,[11],inactive
same,outcome,[12],inactive
Cc1nc2ccccn2c(=O)c1CCN1CCC(C(=O)c2ccc(F)cc2)CC1,Potency,[4],inactive
same,Potency,[13],inactive
same,Potency,[5],inactive
same,Potency,[14],inactive
same,outcome,[7],inactive
same,outcome,[9],inactive
same,Potency,[15],8.91 µM (active)
same,Potency,[10],inactive
Nc1ncn([C@@H]2O[C@H](CO)[C@@H](O)[C@H]2O)c(=O)n1,outcome,[1],inactive
same,outcome,[2],inactive
same,outcome,[3],inactive
same,outcome,[7],inactive
same,Potency,[16],3.16 µM (active)
same,outcome,[9],inactive
same,Potency,[15],inactive
same,Potency,[10],inactive
CN1CCN(CC(=O)N2c3ccccc3C(=O)Nc3cccnc32)CC1,Potency,[4],inactive
same,outcome,[17],inactive
same,outcome,[7],inactive
same,outcome,[18],inactive
same,outcome,[9],inactive
CN=C(NC#N)NCCSCc1nc[nH]c1C,outcome,[1],inactive
same,outcome,[2],inactive
same,outcome,[3],inactive
same,Potency,[4],inactive
same,Potency,[13],inactive
same,Potency,[6],inactive
same,Potency,[14],inactive
same,outcome,[7],inactive
same,outcome,[18],inactive
same,outcome,[8],inactive
same,outcome,[9],inactive
same,Potency,[15],inactive
same,Potency,[10],inactive
same,outcome,[11],inactive
same,outcome,[12],inactive
CC1=NS(=O)(=O)c2cc(Cl)ccc2N1,Potency,[4],inactive
same,Potency,[13],inactive
same,Potency,[5],inactive
same,Potency,[6],inactive and 7.94 µM (active)
same,Potency,[14],inactive
same,outcome,[7],inactive
same,outcome,[9],inactive
same,Potency,[10],inactive
Cc1nc2sccn2c(=O)c1CCN1CCC(=C(c2ccc(F)cc2)c2ccc(F)cc2)CC1,Potency,[4],inactive
same,Potency,[5],inactive
same,Potency,[6],10 µM (active)
same,outcome,[18],inactive
same,Potency,[19],3.16 µM (active)
same,Potency,[15],15.8 µM (active)
CCCN(CCC)CCc1cccc2c1CC(=O)N2,Potency,[4],inactive
same,outcome,[17],inactive
same,outcome,[7],inactive
same,outcome,[9],inactive
same,Potency,[19],17.8 µM (active)
CCCOc1ccccc1-c1nc2n[nH]nc2c(=O)[nH]1,Potency,[4],inactive
same,outcome,[17],inactive
same,outcome,[7],inactive
same,outcome,[18],inactive
same,outcome,[9],inactive
same,Potency,[10],inactive
NC(=Nc1ccccc1)Nc1ccccc1,outcome,[1],inactive
same,outcome,[2],inactive
same,outcome,[3],inactive
same,outcome,[17],inactive
same,outcome,[8],inactive
same,outcome,[11],inactive
same,outcome,[12],inactive
c1cc(CN2CCCCC2)cc(OCCCNc2nc3ccccc3s2)c1,Potency,[4],inactive
same,Potency,[5],inactive
same,Potency,[19],8.91 µM (active)
same,Potency,[15],14.1 µM (active)
COc1cc2c(cc1OC)-c1cc(=Nc3c(C)cc(C)cc3C)n(C)c(=O)n1CC2,Potency,[4],inactive
same,Potency,[13],1.26 µM (active)
same,Potency,[5],inactive
same,Potency,[10],inactive
